This note sets out measurements from the supplement of paper PMC3898565.

The term cell viability denotes a read-out of living cells in per cent, often relative to untreated cells.

Structures are written as SMILES. ± gives the uncertainty stated by the source.
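Note: viable cell number estimated from Alamar Blue fluorescence read at 560/90, part of a single-dose primary screen of an FDA-approved drug library.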

For this test, the system named is U87. The experiment in a line: cell viability relative to vehicle control; higher = less growth inhibition (less active). To be noted: 10 µM; 72 h.
As to `CS(=O)(=O)c1ccc(-c2cc(Br)sc2-c2ccc(F)cc2)cc1`, the cell viability worked out at 107.7 ± 0.82%.

Regarding `CN(CCO)CC(O)Cn1cnc2c1c(=O)n(C)c(=O)n2C` (centres undefined), the cell viability was found to be 104.3 ± 0.69%.

As to `O=c1c(O[C@@H]2O[C@H](CO)[C@@H](O)[C@H](O)[C@H]2O)c(-c2ccc(O)c(O)c2)oc2cc(O)cc(O)c12` [Isoquercitrin], the cell viability was determined as 104 ± 1.7%.

`Cc1c(OCC(F)(F)F)ccnc1C[S+]([O-])c1nc2ccccc2[nH]1` (centres undefined): the cell viability was determined as 104.7 ± 0.78%.

As for `C[C@H](N[C@@H](CCc1ccccc1)C(=O)O)C(=O)N1CCC[C@H]1C(=O)O`, the cell viability is 98.3 ± 1.7%.

As to `O=c1[nH]cnc2c1ncn2[C@H]1CC[C@@H](CO)O1`, the cell viability came to 105 ± 2.5%.

For `CCN1CCCC1CNC(=O)c1cc(S(=O)(=O)CC)c(N)cc1OC` (centres undefined) [Amisulpride], the cell viability came out at 101.2 ± 0.96%.

For the compound `CN1CCc2cc(Cl)c(O)cc2[C@@H](c2ccccc2)C1`, the cell viability stood at 97.5 ± 6.3%.

In the case of `CNCC[C@@H](Oc1ccccc1C)c1ccccc1`, the cell viability turned out to be 108.2 ± 1%.

For `Nc1nc(Cl)nc2c1ncn2[C@H]1C[C@H](O)[C@@H](CO)O1`, the cell viability came to 35.4 ± 1.4%.

As for `CC(C)OC(=O)CCC/C=C\C[C@@H]1[C@@H](CC[C@@H](O)CCc2ccccc2)[C@H](O)C[C@@H]1O`, the cell viability worked out at 106 ± 4.2%.

As for `CCN1CCC[C@H]1CNC(=O)c1cc(S(N)(=O)=O)ccc1OC`, the cell viability stood at 102 ± 3.2%.

Consider `CC(C)c1nc(CN(C)C(=O)N[C@H](C(=O)N[C@@H](Cc2ccccc2)C[C@H](O)[C@H](Cc2ccccc2)NC(=O)OCc2cncs2)C(C)C)cs1`, for which the cell viability amounted to 102 ± 3%.

With `CC(C(O)c1ccc(O)cc1)N1CCC(Cc2ccccc2)CC1` (centres undefined) [Ifenprodil], the cell viability is 99.5 ± 1.3%.

For `C[N+]1(C)CCC(OC(=O)C(O)(c2ccccc2)C2CCCC2)C1` (centres undefined) [Glycopyrrolate], the cell viability stood at 103 ± 1.1%.

Turning to `O=c1cnn([C@@H]2O[C@H](CO)[C@@H](O)[C@H]2O)c(=O)[nH]1`, the cell viability came to 94.8 ± 1.9%.

`CCN1CCC[C@H]1CNC(=O)c1c(O)c(Cl)cc(Cl)c1OC` [Raclopride]: the cell viability turned out to be 99.9 ± 6.5%.

On to `Clc1ccccc1C(c1ccccc1)(c1ccccc1)n1ccnc1`, for which the cell viability turned out to be 107.5 ± 0.99%.

Turning to `CC(C)C[C@H](NC(=O)[C@@H](COC(C)(C)C)NC(=O)[C@H](Cc1ccc(O)cc1)NC(=O)[C@H](CO)NC(=O)[C@H](Cc1c[nH]c2ccccc12)NC(=O)[C@H](Cc1cnc[nH]1)NC(=O)[C@@H]1CCC(=O)N1)C(=O)N[C@@H](CCCNC(=N)N)C(=O)N1CCC[C@H]1C(=O)NNC(N)=O`, the cell viability came to 101.1 ± 0.58%.

Regarding `COc1ccc(/C=C/C(=O)Nc2ccccc2C(=O)O)cc1OC`, the cell viability was found to be 104 ± 1.1%.

Regarding `C[C@]12C=CC(=O)C=C1CC[C@@H]1[C@@H]2[C@@H](O)C[C@@]2(C)[C@H]1CC[C@]2(O)C(=O)COC(=O)CCC(=O)O`, the cell viability was found to be 104 ± 0.49%.

Take `CNCC[C@H](Oc1cccc2ccccc12)c1cccs1`: the cell viability was determined as 101 ± 4.5%.

In the case of `CSc1nc2cc(Cl)c(Oc3cccc(Cl)c3Cl)cc2[nH]1`, the cell viability amounted to 103 ± 2.5%.

`COc1cc2nc(N3CCN(C(=O)C4CCCO4)CC3)nc(N)c2cc1OC` (centres undefined) [Terazosin]: the cell viability came out at 100.6 ± 0.86%.

Turning to `OCCOCCN1CCN(C2=Nc3ccccc3Sc3ccccc32)CC1`, the cell viability is 99.6 ± 2.8%.

As for `CC#C[C@]1(O)CC[C@H]2[C@@H]3CCC4=CC(=O)CCC4=C3[C@@H](c3ccc(N(C)C)cc3)C[C@@]21C`, the cell viability is 105 ± 1.6%.

As to `O=C(O)CCc1nc(-c2ccccc2)c(-c2ccccc2)o1`, the cell viability came out at 129 ± 2.2%.

On to `CN(C)CCOc1ccc(/C(=C(/CCCl)c2ccccc2)c2ccccc2)cc1`, for which the cell viability amounted to 106 ± 1.8%.

With `CC(C)(C)C(O)/C=C/c1ccc2c(c1)OCO2` (centres undefined) [Stiripentol], the cell viability was determined as 105.6 ± 0.6%.

On to `C[C@H]1[C@H](OC(=O)CCC(=O)O)O[C@@H]2O[C@@]3(C)CC[C@H]4[C@H](C)CC[C@@H]1[C@@]24OO3`, for which the cell viability came to 98.9 ± 1.1%.

As to `CN(C)CC/C=C1/c2ccccc2COc2ccc(CC(=O)O)cc21`, the cell viability worked out at 95.88 ± 0.86%.

For the compound `COc1ccc(-c2cc(=O)c3c(OC)c(OC)c(OC)c(OC)c3o2)cc1OC` [Nobiletin], the cell viability is 104.9 ± 0.98%.

Take `CCCCCCCCCCC[C@@H](C[C@@H]1OC(=O)[C@H]1CCCCCC)OC(=O)[C@H](CC(C)C)NC=O`: the cell viability stood at 103 ± 3.9%.

`O=C(O[C@@H]1C[C@@H]2C[C@H]3C[C@H](C1)N2CC3=O)c1c[nH]c2ccccc12`: the cell viability came out at 105.8 ± 0.72%.

`CC1(C)C[C@@H]1C(=O)N/C(=C\CCCCSC[C@H](N)C(=O)O)C(=O)O`: the cell viability worked out at 129 ± 3.1%.

Consider `COc1cc([C@@H]2c3cc4c(cc3[C@@H](O[C@@H]3O[C@@H]5CO[C@@H](C)O[C@H]5[C@H](O)[C@H]3O)[C@H]3COC(=O)[C@H]23)OCO4)cc(OC)c1O` [Etoposide], for which the cell viability was 70.5 ± 4.8%.

With `CC(C)C[C@H](NC(=O)[C@@H](O)[C@H](N)Cc1ccccc1)C(=O)O`, the cell viability stood at 97.13 ± 0.56%.

For the compound `CCC(C)n1ncn(-c2ccc(N3CCN(c4ccc(OCC5COC(Cn6cncn6)(c6ccc(Cl)cc6Cl)O5)cc4)CC3)cc2)c1=O` (centres undefined), the cell viability stood at 21.4 ± 2.1%.

With `CN1CCN(CCCN2c3ccccc3Sc3ccc(Cl)cc32)CC1`, the cell viability is 95.9 ± 7%.
